# Measured values published in PubChem BioAssay (NCI).
# About 83,000 compounds went through this panel and 20% of them were active in at least one assay; those are over-represented in the sample as a whole.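 Assay: single dose, 48 h. Readout: percent growth (0 = no net growth; negative = cell death). Active: <10.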 A number with no mark means an inactive call. Active and inactive are the calls of the source.
# System: HL-60(TB) leukemia
# Test: NCI-60 one-dose screen, 48 h (100 = growth as untreated, 0 = no growth, -100 = all killed)
# Conditions: 10 µM unless noted
row,SMILES,growth
1,CC(=O)OCCOc1cc(Cl)c(Cl)cc1Cl,77.3%
2,O=C(Nc1ccc(F)cc1F)c1cc(I)ccc1O,-34.5% (active)
3,CC(=O)c1cc(C(=O)c2ccc3c(c2)Sc2ccccc2N3)n2ccccc12,14.3%
4,O=c1c(-c2ccc3c(c2)OCO3)coc2c(CO)c(O)ccc12,-46.9% (active)
5,CC(C)(C)c1cc(/C=N\NC(=O)/C=C/C=C/c2ccc3c(c2)OCO3)c(O)c(C(C)(C)C)c1,84.1%
6,O=[N+]([O-])c1ccc(NCSc2ccc(Cl)cc2)cc1,83.2%
7,CC[N+]1(CC)CC[N+]2(CCCC(C)CC2)CC1 (centres undefined),101%
8,COc1ccc(C(=O)/C=C/c2ccc(C)cc2)cc1S(N)(=O)=O,56.2%
9,O=S(=O)(O)CC(O)CN1CCN(CCO)CC1 (centres undefined),96%
10,CCc1ccc(-c2ccc(COc3ccc(CC4SC(=O)NC4=O)cc3)cc2)cc1 (centres undefined),88.1%
11,O=c1[nH]nc(SC2CCCCC2)c(=O)[nH]1,108%
12,O=C1NC(=O)c2c1c1c3ccccc3[nH]c1c1oc3cc(Br)ccc3c21,104%
13,CC(C)OC(=O)Nc1ccc(-c2nc(-c3cccc(OCCN4CCOCC4)c3)c(-c3ccnc(Br)c3)[nH]2)cc1,-47.7% (active)
14,C[C@H](NC(=O)c1c(N)nn2cccnc12)c1cc2cccc(C#Cc3cnn(C)c3)c2c(=O)n1-c1ccccc1,-18.2% (active)
15,CC1Cc2c(ncn3c(-c4ccc(F)cc4)nnc23)N(C)c2ccccc21 (centres undefined),91.2%
16,CC(=O)Nc1cccc(C2=CC(c3ccc(C)cc3)n3ncnc3N2)c1 (centres undefined),89.9%
17,O=C1C2=C(CCN(Cc3ccccc3)C2)N2CCN=C2N1Cc1ccc(C(F)(F)F)cc1,20.4%
18,COc1ccc(Cl)cc1NC(=O)c1cc2c(n1C)-c1nc(NC(=O)C(C)(C)C)sc1CC2,82.7%
19,COC(=O)[C@]12CCC(C)(C)C[C@H]1[C@H]1C(=O)C[C@@H]3[C@@]4(C)c5c([nH]c6ccccc6c5=O)C(C)(C)[C@@H]4CC[C@@]3(C)[C@]1(C)CC2,21.8%
20,O=S(=O)(Nc1ccc2ccccc2c1)c1ccc(-c2cnc(C3CC3)o2)cc1,-28% (active)

row,SMILES,growth
1,CCCNc1nc(C)[nH]c(=O)c1S,92.1%
2,O=C(O)CCN1CCN(c2cccc(Cl)c2)CC1,97%
3,OCCS,98.4%
4,CCCOC(=O)c1nc(N(CC2CCCCC2)C(=O)NC)sc1/N=C/c1ccccc1,-9.46% (active)
5,Cc1ccc(C(=O)Nc2ccccc2N)cc1,-19.5% (active)
6,COC(=O)C1CCc2sc3ncnc(Nc4cn[nH]c4C(=O)Nc4ccc(CN5CCN(C)CC5)cc4)c3c21 (centres undefined),-28.8% (active)
7,CCOc1ncc([N+](=O)[O-])c(OCC)n1,108%
8,COc1cccc(-c2nc3sccn3c2-c2ccnc(NCCNS(=O)(=O)c3c(Cl)cccc3Cl)c2)c1,25.9%
9,COc1cccc(/C=C2\SC(N3CCN(c4ccccn4)CC3)=NC2=O)c1,95.5%
10,COc1cc(/C=N/NC(=O)c2cnn3c2NC(c2ccccc2)C3)ccc1Oc1ccccc1 (centres undefined),14.3%
11,COc1ccc(Cn2c(Br)c3c(c2Br)-c2nc(N)sc2CC3)cc1,-16% (active)
12,CCC1CCc2nc3sc(C(=O)Nc4cccc(F)c4)c(N)c3cc2C1 (centres undefined),23%
13,O=C1c2cccnc2C(=O)c2c1c(C(=O)OCCCN1CCCCC1)c1ccccn21,-21.6% (active)
14,CCOC(=O)c1ccc2c(c1)c1c(C)c3ccncc3c(C)c1n2C,3.93% (active)
15,S=C(Nc1ccc(Cl)cc1)Nc1ccc(Cl)cc1 (tested in a mixture with another compound),8.57% (active)
16,CC(=O)OC1Oc2cc(C)c(C)cc2-c2oc(=O)c(-c3cc4ccc(N(C)C)cc4oc3=O)cc21 (centres undefined),25.6%
17,Cc1c(Br)cccc1NC(=O)c1sc2nc3c(cc2c1N)CN(Cc1ccccc1)CC3,-30.5% (active)
18,CC1(C)CC(=O)c2c(ccc(C(=O)C[C@H](N)CO)c2N)O1,44.8%
19,Oc1cccc2oc(=S)[nH]c12,121%
